This passage reports outcome results from PubChem BioAssay (NCATS).

Inconclusive results are not listed. Activity calls are given as the source filed them. Calls come from the whole dose curve; as a rule, active = well fitted cell-killing curve with a large enough effect; inconclusive = small, poorly fitted or top-dose-only effect; inactive = no such curve, though single readings can be large or run the other way.

A short description of this experiment: qHTS of pediatric cancer cell lines to identify multiple opportunities for drug repurposing: Primary screen for Rh41 cells (AID 1347108).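 Note: luminescence drop marks cytotoxic hits; nearly all actives have a fitted effect of over 70% in size.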 Conditions: Rh41 rhabdomyosarcoma viability, CellTiter-Glo luminescence, 48 h; series mostly up to 46 µM. An excerpt: Drug repurposing or repositioning has been offered as a strategy for drug development in oncology programs. This approach has special potential for childhood cancers and other rare or orphan diseases, where the expected return on new drug development has been a disincentive to pharmaceuticals. […] In this project we exploit the poly-pharmacology of drugs to discover new indications via phenotypic screening of a panel of 19 well-characterized cell lines derived from solid tumors seen in children and adolescents. The goal is to identify approved drugs with previously unrecognized anticancer properties that has the potential to reveal new mechanisms and biological processes involved in carcinogenesis or drug resistance. We employed a titration-based paradigm (quantitative high-throughput screening or qHTS), where all compounds were tested at multiple concentrations for their effect on cell viability. Concentration-response curves (CRCs) were derived directly from the primary screen, and both potency and efficacy values were used to identify compounds with robust bioactivity profiles. We screened the NIH Chemical Genomics Center (NCGC) Pharmaceutical Collection (NPC) and Mechanism Interrogation Plate (MIPE) small molecule collections of approved and investigational compounds against these cell lines; and measured metabolically active cells after 48 hours of compound treatment as a proxy for cell viability. […] Assay Submitter: Nathalia J. Martinez, National Center for Advancing Translational Sciences, National Institutes of Health, Rockville, MD, USA; email: natalia.martinez@nih.gov Shen, M et al. Quantitative high-throughput phenotypic screening of pediatric cancer cell lines identifies multiple opportunities for drug repurposing. Oncotarget 2017 Dec 19;9(4):4758-4772. PMID 29435139.
The cells were obtained from University of North Carolina (UNC), Pediatric Preclinical Testing Program (PPT), and Coriell Institute (CI). qHTS cell viability assay: Cells were assayed in growth media at a density of 500-1,000 cells/well. Five microliters of cells were dispensed into 1,536-well, white, solid-bottom, TC-treated plates (Greiner Bio One) using a multidrop dispenser and incubated at 37 degrees C, 5% CO2, under a humidified atmosphere for 5 hours. Twenty-three nanoliters of compounds and controls (neutral control DMSO or positive control bortezomib at final concentration of 2.3 µM) were subsequently transferred by Kalypsys pintool. For primary screens, the MIPE collection was tested at 11-point dilutions (final concentrations range from 0.78 nM to 46 µM) and the NPC collection at 8-point dilutions (final concentrations range from 0.59 nM to 46 µM). Compounds tested in follow-up screens were assayed at 11-point dilutions. Cells were incubated for 48 hours, followed by addition of 3 µL of CellTiter-Glo (Promega). After a 15 min incubation at room temperature, samples were analyzed for luminescence intensity using a ViewLux High-throughput CCD imager equipped with clear filters.
In general terms: In qHTS, concentration-response curves come from the screen itself.
As for `CC(C(=O)O)c1ccc2c(c1)Cc1cccnc1O2` (stereo not given), the outcome was inactive.

For `CC(=O)Nc1cccc(O)c1`, the call was inactive.

Consider `C[C@@H]1CCC[C@H](C)N1`, for which the result was inactive.

Consider `C[N+]1(C)CCCC(OC(=O)C(O)(c2ccccc2)c2ccccc2)C1` (stereo not given), for which the compound was called inactive.

`NS(=O)(=O)c1ccc(NC(=O)CCC(=O)O)cc1`: the compound was classed as inactive.

Regarding `COc1ccccc1Oc1c(NS(=O)(=O)c2ccc(C(C)(C)C)cc2)nc(-c2ncccn2)nc1OCCO`, the call was inactive.

Consider `O=S1(=O)OC(c2ccc(O)cc2)(c2ccc(O)cc2)c2ccccc21`, for which the compound was called inactive.

Regarding `NC(=O)CCCCC1CCSS1` (stereo not given), the outcome was inactive.

Consider `CNc1c2c(nn1C)CCCC2`, for which the compound was called inactive.

Turning to `O=C(O)c1cc(=O)c2ccccc2o1`, the compound was called inactive.

Take `O=C(O)Cc1cn(-c2ccccc2)nc1-c1ccc(Cl)cc1`: the compound was called inactive.

In the case of `COc1nccnc1NS(=O)(=O)c1ccc(N)cc1`, the call was inactive.

As to `CCc1cccc(CC)c1NC(=O)CN(CC(=O)O)CC(=O)O`, the call was inactive.

As to `CCCCCC(C)N` (stereo not given), the call was inactive.

In the case of `C/C(=C(\CCO)SS/C(CCO)=C(\C)N(C=O)Cc1cnc(C)nc1N)N(C=O)Cc1cnc(C)nc1N`, the result was inactive.

As for `Cc1cc(-n2nc3ccc(Cl)cc3n2)c(O)c(C(C)(C)C)c1`, the outcome was inactive.

`COc1ccc(NS(=O)(=O)c2ccc(N)cc2)nn1`: the compound was classed as inactive.

On to `NC(=O)NS(=O)(=O)c1ccc(N)cc1`, for which the outcome was inactive.

As for `OC(CCN1CCCC1)(c1ccccc1)C1CCCCC1` (stereo not given), the call was inactive.

For the compound `C[C@@H]1O[C@@H](OC[C@H]2O[C@@H](Oc3c(-c4ccc(O)c(O)c4)oc4cc(O)cc(O)c4c3=O)[C@H](O)[C@@H](O)[C@@H]2O)[C@H](O)[C@H](O)[C@H]1O`, the result was inactive.

Turning to `O=C(O)c1ccccc1OP(=O)(O)O`, the call was inactive.

Turning to `Cc1ccc(S(=O)(=O)NC(=O)NC2CCCCCCC2)cc1`, the compound was classed as inactive.

For `Cc1c(Cn2ccnc2)c2ccccc2n1CCC(=O)O`, the result was inactive.

Regarding `Cc1ccc2c(c1)c1c3n2CCNC3CCC1` (stereo not given), the result was inactive.

Take `Cc1c(I)c(=O)n(-c2ccccc2)n1C`: the compound was classed as inactive.

`CC(C)(C)C(=O)OCOC(=O)[C@@H]1N2C(=O)[C@@H](NC(=O)[C@H](N)c3ccccc3)[C@H]2SC1(C)C`: the compound was called inactive.

As to `CCCOC(=O)c1ccc(N)cc1`, the call was inactive.

As to `C=CCN1C[C@H](C(=O)N(CCCN(C)C)C(=O)NCC)C[C@@H]2c3cccc4[nH]cc(c34)C[C@H]21`, the call was inactive.

Regarding `C/C=C/C(=O)N(CC)c1ccccc1C`, the outcome was inactive.

On to `CC(=O)Oc1cccc(C)c1`, for which the result was inactive.

Consider `CC(=O)N[C@H]1[C@H]([C@H](O)[C@H](O)CO)OC(C(=O)O)=C[C@@H]1N=C(N)N`, for which the outcome was inactive.

Take `O=C(CN1CCNCC1)NC1CCCCC1`: the compound was called inactive.

As to `CC(CSC(=O)c1ccccc1)C(=O)N1C[C@@H](Sc2ccccc2)C[C@H]1C(=O)O` (stereo not given in full), the compound was called inactive.

In the case of `CN1C(=O)CC(c2ccccc2)C1=O` (stereo not given), the compound was classed as inactive.

For `Cc1c(NC(=O)c2cccnc2)c(=O)n(-c2ccccc2)n1C`, the call was inactive.

In the case of `COC(=O)c1cccnc1`, the call was inactive.

As for `CCN(CC)CCOC(=O)C(c1ccccc1)c1ccccc1`, the call was inactive.

In the case of `O=C1c2ccccc2C(=O)C1c1ccc(Br)cc1`, the outcome was inactive.

For the compound `CNCc1ccccc1`, the compound was called inactive.

For `O=C(O)c1ccccc1C(=O)Nc1ccc(S(=O)(=O)Nc2nccs2)cc1`, the call was inactive.
